# PubChem BioAssay
# Activity calls are given as the source filed them. Unless noted, no rule for the calls is given here.
# Experiments:
# [1] = test system: Wnt5a (protein binding on small-molecule microarray); assay: Wnt5a binders on small-molecule microarray, primary screen, biophysical, 635/667 nm fluorescence (AID 1142); settings: 635 nm fluorescence, higher = more signal;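 also: fluorescence read at 667 nm with signal to noise per printed feature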
# [2] = cell viability in Huh7 cells, primary screen, cytotoxicity control for HCV replication inhibitor project, CellTiter-Glo luminescence, basal, 48 h (AID 1143); settings: Huh7 HCV replicon, higher = more signal, called active from +8 up or from −8 down;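 also: Huh7 hepatoma cells carrying a hepatitis C replication reporter with no stimulus; test concentration not given here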
# [3] = P. aeruginosa biofilm formation inhibitors, primary screen, PAO1 strain, BacTiter-Glo luminescence, LB-PBS (AID 1144); settings: 12 h, higher = more signal
# [4] = CREB reporter modulators without forskolin, primary screen, cell-based, PC12, CRE-LacZ reporter, unstimulated (AID 1145); settings: no forskolin, luminescence, 4.5 h, higher = more signal, called active from +8 up or from −8 down
# [5] = CREB reporter modulators under forskolin, primary screen, cell-based, PC12, CRE-LacZ reporter, forskolin-stimulated (AID 1146); settings: luminescence, 4.5 h, higher = more signal, called active from +8 up or from −8 down;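 also: PC12 cells with 6xCRE LacZ reporter stimulated by forskolin 10 µM; beta-galactosidase reporter signal reflecting CREB driven transcription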
# [6] = target: Streptavidin (Streptomyces avidinii) (UniProt P22629); assay: streptavidin binders on small-molecule microarray, primary screen, artefact control for SMM compound annotation, biophysical, 635/667 nm fluorescence (AID 1147); settings: streptavidin binding, higher = more signal;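 also: signal reflects streptavidin binding to arrayed compounds as a control protein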
# [7] = small-molecule binders of probe aInhba, primary screen, biochemical, small-molecule microarray, 635/667 nm fluorescence (AID 1148); settings: higher = more signal;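 also: score merges 667nm spot fluorescence with signal-to-noise for antibody binding to printed compounds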
# Torsin-1A (Homo sapiens) [8] = target: Torsin-1A (Homo sapiens) (UniProt O14656); assay: torsin A binders from cell lysate, primary screen, small-molecule microarray, wild-type, 635/667 nm (AID 1149); settings: COS7 hTOR1A-WT lysate, 635 nm fluorescence, higher = more signal
# Torsin-1A (Homo sapiens) [9] = target: Torsin-1A (Homo sapiens) (UniProt O14656); assay: small-molecule binders of mutant TOR1A in lysate, primary screen, cell lysate, small-molecule microarray, COS7 lysate, 635/667 nm fluorescence (AID 1150); settings: COS7 hTOR1A mutant lysate, 635 nm fluorescence, higher = more signal;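 also: score pools 667 nm emission and signal to noise measuring lysate protein binding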
# [10] = test system: Sonic hedgehog protein (Shh); assay: small-molecule binders of Shh protein, primary screen, biochemical, small-molecule microarray, 635/667 nm fluorescence (AID 1151); settings: small-molecule microarray binding, 635 nm fluorescence; higher = more signal;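 also: Shh protein binding to compounds spotted on small-molecule microarray slides; score combines spot fluorescence intensity with signal-to-noise across triplicate slides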
# [11] = E. coli DRC41 culture turbidity changes, primary screen, E. coli filamentation inducer project, strain DRC41, OD650, 48 h (AID 1152);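 also: E. coli MC1000 strain DRC41 lacking acrAB efflux pump and sulA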; settings: E. coli DRC41 (acrAB sulA), higher = more signal, called active from +8 up or from −8 down
# [12] = small-molecule binders of probe aLefty1, primary screen, biochemical, small-molecule microarray, 635/667 nm fluorescence (AID 1153); settings: higher = more signal;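 also: score merges spot fluorescence with signal-to-noise ratio from the scanned slide images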
# [13] = PSAC antagonists in infected red cells, primary screen, cell-based, P. falciparum Indochina, OD700, 1 h (AID 1154); settings: P. falciparum Indochina infected RBC osmotic lysis, higher = more signal, called active from +8 up or from −8 down
# [14] = PSAC antagonists in infected red cells, primary screen, cell-based, P. falciparum Indochina, OD700, 2 h (AID 1155);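 also: lysis reports solute entry through the parasite surface anion channel PSAC; channel blockers reduce lysis of infected cells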; settings: P. falciparum Indochina infected erythrocytes, osmotic lysis OD700; higher = more signal, called active from +8 up or from −8 down
# [15] = osmotic lysis modulators in infected erythrocytes, primary screen, PSAC antagonist project, cell-based, P. falciparum Indochina, OD700, 3 h (AID 1156); settings: higher = more signal, called active from +8 up or from −8 down
# [16] = PSAC antagonists in infected red cells, primary screen, cell-based, P. falciparum Indochina, OD700, 18 h (AID 1157); settings: P. falciparum Indochina infected erythrocytes, osmotic lysis OD700, 18 h; higher = more signal, called active from +8 up or from −8 down
# [17] = modulators of S6 phosphorylation in cells, primary screen, cell-based, A549, cytoblot, luminescence, serum-stimulated (AID 1158); settings: A549 phospho-S6 cytoblot, 5 h, higher = more signal;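 also: serum-stimulated A549 lung adenocarcinoma cells; signal is phosphorylated S6 detected by cytoblot immunostaining with HRP secondary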
# [18] = target: NADPH oxidase 2 (Homo sapiens) (UniProt P04839); assay: NOX2-dependent H2O2 signal modulators, primary screen, NOX inhibitor project, cell-based, HEK293-NOX2, PMA-stimulated, Amplex Red fluorescence (AID 1159); settings: 45 min, higher = more signal, called active from +8 up or from −8 down; also: test concentration not given here
# [19] = target: NADPH oxidase 4 (Homo sapiens) (UniProt Q9NPH5); assay: NOX4-dependent H2O2 signal modulators, primary screen, NOX inhibitor project, cell-based, HEK293-NOX4, tetracycline-induced, Amplex Red fluorescence (AID 1160); settings: 45 min, higher = more signal, called active from +8 up or from −8 down
# [20] = target: NADPH oxidase 5 (Homo sapiens) (UniProt Q96PH1); assay: NOX5-dependent H2O2 signal modulators, primary screen, NOX inhibitor project, cell-based, HEK293-NOX5, Amplex Red fluorescence (AID 1161); settings: HEK293-NOX5, ionomycin, 45 min, higher = more signal
# Chain of NADPH oxidase 5 (Homo sapiens) (Q96PH1 whole entry, looked up): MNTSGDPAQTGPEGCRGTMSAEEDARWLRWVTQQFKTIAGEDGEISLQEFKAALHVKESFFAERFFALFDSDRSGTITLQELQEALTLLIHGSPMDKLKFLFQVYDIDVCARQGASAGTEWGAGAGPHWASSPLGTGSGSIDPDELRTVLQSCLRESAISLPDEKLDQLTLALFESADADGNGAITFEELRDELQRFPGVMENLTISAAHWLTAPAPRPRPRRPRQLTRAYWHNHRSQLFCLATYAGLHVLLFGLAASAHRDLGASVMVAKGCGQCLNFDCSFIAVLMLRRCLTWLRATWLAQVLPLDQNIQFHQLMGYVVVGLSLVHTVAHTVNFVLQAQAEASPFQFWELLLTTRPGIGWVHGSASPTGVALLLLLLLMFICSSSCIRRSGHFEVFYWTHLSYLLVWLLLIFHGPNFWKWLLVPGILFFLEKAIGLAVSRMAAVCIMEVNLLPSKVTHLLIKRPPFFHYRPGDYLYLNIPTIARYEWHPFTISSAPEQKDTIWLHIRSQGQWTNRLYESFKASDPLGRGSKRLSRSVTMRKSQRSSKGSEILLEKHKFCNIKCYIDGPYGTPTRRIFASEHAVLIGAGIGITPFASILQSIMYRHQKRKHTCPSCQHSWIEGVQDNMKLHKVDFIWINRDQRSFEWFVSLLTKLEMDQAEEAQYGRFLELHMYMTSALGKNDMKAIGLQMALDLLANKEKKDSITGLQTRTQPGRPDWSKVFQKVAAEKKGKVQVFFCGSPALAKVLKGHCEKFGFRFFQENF
# Chain of NADPH oxidase 2 (Homo sapiens) (P04839 whole entry, looked up): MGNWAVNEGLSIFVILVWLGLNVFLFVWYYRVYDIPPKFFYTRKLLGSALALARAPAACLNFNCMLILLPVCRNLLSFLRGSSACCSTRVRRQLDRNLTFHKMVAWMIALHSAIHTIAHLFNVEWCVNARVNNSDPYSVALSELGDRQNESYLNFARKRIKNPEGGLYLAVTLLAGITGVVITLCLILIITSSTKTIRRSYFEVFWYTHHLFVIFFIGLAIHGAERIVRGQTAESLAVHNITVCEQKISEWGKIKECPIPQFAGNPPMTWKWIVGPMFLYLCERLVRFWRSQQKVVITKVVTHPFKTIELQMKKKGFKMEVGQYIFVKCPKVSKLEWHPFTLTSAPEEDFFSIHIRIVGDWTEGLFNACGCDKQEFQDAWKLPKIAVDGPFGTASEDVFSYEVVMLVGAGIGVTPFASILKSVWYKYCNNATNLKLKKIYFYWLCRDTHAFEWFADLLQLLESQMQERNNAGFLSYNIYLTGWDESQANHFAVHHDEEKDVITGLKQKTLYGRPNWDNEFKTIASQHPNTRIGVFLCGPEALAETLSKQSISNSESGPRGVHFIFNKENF
# Chain of NADPH oxidase 4 (Homo sapiens) (Q9NPH5 whole entry, looked up): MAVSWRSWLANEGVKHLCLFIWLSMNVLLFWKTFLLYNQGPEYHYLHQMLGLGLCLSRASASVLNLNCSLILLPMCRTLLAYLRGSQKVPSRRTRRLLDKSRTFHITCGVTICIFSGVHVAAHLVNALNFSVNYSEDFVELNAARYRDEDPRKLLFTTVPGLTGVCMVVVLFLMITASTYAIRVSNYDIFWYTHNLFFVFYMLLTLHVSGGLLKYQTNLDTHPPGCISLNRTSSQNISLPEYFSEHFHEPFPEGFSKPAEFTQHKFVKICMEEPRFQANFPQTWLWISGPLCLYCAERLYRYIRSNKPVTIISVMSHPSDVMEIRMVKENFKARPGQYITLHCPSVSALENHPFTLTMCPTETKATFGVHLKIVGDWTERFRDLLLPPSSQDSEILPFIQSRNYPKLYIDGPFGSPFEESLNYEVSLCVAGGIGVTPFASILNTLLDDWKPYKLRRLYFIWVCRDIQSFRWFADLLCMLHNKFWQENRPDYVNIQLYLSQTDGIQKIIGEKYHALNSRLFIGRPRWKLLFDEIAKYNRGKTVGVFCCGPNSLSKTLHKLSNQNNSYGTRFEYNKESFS
# Chain of Streptavidin (Streptomyces avidinii) (P22629 whole entry, looked up): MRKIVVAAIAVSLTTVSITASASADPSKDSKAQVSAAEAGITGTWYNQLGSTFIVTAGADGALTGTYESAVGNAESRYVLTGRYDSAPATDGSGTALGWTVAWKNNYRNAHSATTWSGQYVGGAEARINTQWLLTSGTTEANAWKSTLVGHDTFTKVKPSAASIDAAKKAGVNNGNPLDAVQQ
# Chain of Torsin-1A (Homo sapiens) (O14656 whole entry, looked up): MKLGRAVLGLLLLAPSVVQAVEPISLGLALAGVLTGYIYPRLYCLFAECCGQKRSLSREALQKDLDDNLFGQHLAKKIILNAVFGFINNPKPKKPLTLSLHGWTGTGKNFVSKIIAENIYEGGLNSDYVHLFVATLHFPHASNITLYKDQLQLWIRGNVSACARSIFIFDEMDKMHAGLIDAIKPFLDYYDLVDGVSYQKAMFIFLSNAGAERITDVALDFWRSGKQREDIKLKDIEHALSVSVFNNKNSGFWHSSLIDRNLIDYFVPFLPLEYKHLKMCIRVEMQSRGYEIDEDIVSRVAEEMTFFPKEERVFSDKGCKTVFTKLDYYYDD
Compound,composite z-score [1],z-score [2],z-score [3],z-score [4],z-score [5],composite z-score [6],composite z-score [7],composite z-score (Torsin-1A (Homo sapiens) [8]),composite z-score (Torsin-1A (Homo sapiens) [9]),composite z-score [10],z-score [11],composite z-score [12],z-score [13],z-score [14],z-score [15],z-score [16],z-score [17],z-score [18],z-score [19],z-score [20]
COCCOC(=O)N1C(=O)[C@@]2(c3cc(C#CC4(O)CCCCCC4)ccc31)[C@H](C(=O)NC[C@H](O)c1ccccc1)[C@H]1C(=O)O[C@H](c3ccccc3)[C@H](c3ccccc3)N1[C@@H]2c1ccc(OCCO)cc1,-0.0894,-3.38 (inactive),-0.401 (inactive),-0.285 (inactive),0.0759 (inactive),-0.0815,0.217,0.0969,0.124,1.72,1.07 (inactive),-0.007,3.85 (inactive),1.58 (inactive),-1.29 (inactive),1.03 (inactive),0.0102,1.55 (inactive),1.01 (inactive),0.979
C=C(C)[C@@H]1CC=C(C(O)C2C=CC3C(=O)N(C4CCCCC4)C(=O)C3N2Nc2ccc(OC)cc2)CC1 (stereo not given in full),0.187,-1.7 (inactive),-0.645 (inactive),0.369 (inactive),-0.317 (inactive),1.12,-0.0521,-0.0445,0.6,0.966,-0.441 (inactive),0.203,1.75 (inactive),0.415 (inactive),0.604 (inactive),0.56 (inactive),-0.14,0.191 (inactive),-1.34 (inactive),-2.14
C=C[C@@H](O)[C@H]1CC(c2ccccc2)=NO1,-0.184,0.0011 (inactive),0.15 (inactive),1.03 (inactive),0.167 (inactive),0.174,-0.183,0.154,0.334,-0.18,1.07 (inactive),0.0557,16 (active),1.82 (inactive),-0.112 (inactive),0.477 (inactive),-0.194,-0.671 (inactive),-0.0807 (inactive),0.344
CCC[C@@H]1C[C@@]1(CCC)[C@@H](NC(=O)c1cccs1)c1ccc(Cl)cc1,-0.551,-2.21 (inactive),0.803 (inactive),1.15 (inactive),-0.127 (inactive),-0.7,-0.211,-0.312,-0.412,-0.949,-0.26 (inactive),0.0319,-0.119 (inactive),-0.639 (inactive),0.307 (inactive),0.0519 (inactive),-0.392,-1.47 (inactive),-0.556 (inactive),0.684
CO[C@H]1O[C@H](CO)[C@@H](OC(=O)Nc2cccc(F)c2)[C@H](OC(=O)Nc2ccc3c(c2)OCO3)[C@H]1OC(=O)Nc1ccc2c(c1)OCO2,0.146,-2.58 (inactive),-0.905 (inactive),0.195 (inactive),-0.724 (inactive),-0.0782,0.0155,0.967,1.2,1.52,0.903 (inactive),0.236,6.15 (inactive),0.462 (inactive),0.521 (inactive),0.643 (inactive),-0.0353,-3.15 (inactive),-0.681 (inactive),-2.02
CCOC(=O)C[C@H]1[C@H](OC(=O)c2ccccc2-c2ccccc2)[C@@H](NC(=O)c2ccccc2)c2cc(OCCCO)ccc2N1C(=O)Cc1ccc(OC)cc1,-0.105,0.0692 (inactive),-0.228 (inactive),1.58 (inactive),0.0006 (inactive),0.621,-0.154,-0.193,0.0375,0.0772,-0.81 (inactive),-0.193,2.01 (inactive),0.318 (inactive),-0.338 (inactive),0.109 (inactive),0.0269,0.639 (inactive),1.22 (inactive),0.327
O=C1O[C@H](c2ccccc2)[C@H](c2ccccc2)N2[C@H]1[C@@H](C(=O)NC[C@H](O)c1ccccc1)[C@]1(C(=O)Nc3ccccc31)[C@H]2c1ccccc1OCCO,-0.0435,-6.33 (inactive),-0.908 (inactive),-0.581 (inactive),-0.563 (inactive),-0.164,0.0841,0.735,1.18,1.29,2.45 (inactive),0.453,5.21 (inactive),1.84 (inactive),-2.5 (inactive),-0.343 (inactive),2.39,1.23 (inactive),0.707 (inactive),0.34
C[C@]12C(=O)N(CCCCCO)[C@@H]3C(=O)N(c4ccc(Cl)cc4)CC=CC31O[C@@H]1/C=C\CCCOC(=O)C12 (stereo not given in full),-0.937,-0.297 (inactive),1.45 (inactive),0.203 (inactive),-0.416 (inactive),-1.19,-0.179,-2.76,-1.63,0.0607,-1.14 (inactive),-0.0054,-0.198 (inactive),-0.307 (inactive),-1.04 (inactive),-0.183 (inactive),-0.58,0.754 (inactive),0.055 (inactive),1.45
